This is part of a sample that, as a whole, favours compounds with a hit. Of some 83,000 tested, about 20% had one in any assay.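 A percent growth of 40 corresponds to 60% growth inhibition; 0 means no net growth; -100 means all cells died. Active threshold: below 10.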 Unmarked numbers belong to inactive results. Calls of active or inactive are those of the source.

What all share (experiment): NCI-60 one-dose screen, 48 h (100 = growth as untreated, 0 = no growth, -100 = all killed)
Holding throughout (settings): 10 µM unless noted

The test system of test [1] is HCT-15 colon.
In test [2] the test system is HT29 colon.
Test [3] has as its system SNB-75 CNS.
For test [4], the system named is SNB-19 CNS.
For test [5], the system named is U251 CNS.
For test [6], the system named is PC-3 prostate.
Test [7] concerns SK-MEL-5 melanoma.
Test [8] relates to UACC-62 melanoma.
For test [9], the system named is LOX IMVI melanoma.
The subject of test [10] is SK-MEL-28 melanoma.
For test [11], the system named is SK-MEL-2 melanoma.
The subject of test [12] is EKVX NSCLC.
Test [13] has as its system SN12C renal.
Test [14] deals with UO-31 renal.
Test [15] concerns TK-10 renal.
Test [16] relates to ACHN renal.
For test [17], the system named is CAKI-1 renal.
For test [18], the system named is A498 renal.
In test [19] the test system is CCRF-CEM leukemia.
Test [20] deals with MOLT-4 leukemia.

For `C=C1C(=O)O[C@H]2[C@H]1CC/C(COC(=O)NCCCCNC(=O)OC/C1=C/CC[C@@]3(C)O[C@H]3[C@H]3OC(=O)C(=C)[C@@H]3CC1)=C\CC[C@@]1(C)O[C@@H]21`, the growth in [1] was 81.6%; in test [2] it was 5.38% (active); in test [3], 49.5%; in test [4], 90.9%; in test [5] it was 73.6%; in test [6], 67.7%. For the same compound, the growth was 76.8% in test [7]; -20.8% (active) in test [8]; -22.5% (active) in test [9]; -10.1% (active) in test [10]; 36.4% in [11]; 89% in [12]. The growth in [13] is 19.6%; in test [14], 79.8%; in test [15] it was 20.1%; in [16], 57.5%; in [17], 76.8%; in test [18], 95.1%. Also, the growth in test [19] was -33.6% (active); in test [20], -14.8% (active).

In the case of `COc1ccc(C/C(C)=C(/c2ccc(OCCN3CCCCCC3)cc2)c2ccc(OC(=O)c3ccccc3)cc2)cc1`, the growth was 100% in [1]; 89.9% in [2]; 110% in test [3]; 102% in test [4]; 107% in test [5]; 101% in [6]. Further, the growth is 109% in [7]; 99.1% in [8]; 90.7% in test [9]; 106% in [10]; 97.4% in [11]; 93% in test [12]. Also, the growth was 97.4% in [13]; 88.4% in test [14]; 97.2% in test [15]; 99.6% in test [16]; 104% in test [17]; 120% in test [18]. For the same compound, the growth in [19] was 93%; in test [20], 77%.

As for `COc1ccc(/C=N\Nc2nc(SCC(C)C)nc(-c3ccc(OC)cc3)c2C#N)cc1`, the growth is 71% in [1]; 56.4% in [2]; -23.3% (active) in test [3]; 31% in [4]; -7.88% (active) in [5]; 53.6% in [6]. In addition, the growth in test [7] was 77.2%; in test [8], 86.1%; in test [9], 31.9%; in test [10], 101%; in test [11], 87%; in test [12], 35.1%. Further, the growth in [13] is 2.1% (active); in [14] it was -53.5% (active); in test [15], -54.7% (active); in test [16], -71.7% (active); in [17], 9.54% (active); in test [18] it was -7.9% (active). For the same compound, the growth in test [19] is 38.6%; in test [20], 30.2%.

For the compound `c1cc(NCCCCN2CCOCC2)c2ccc3c(ccc4c(NCCN5CCOCC5)ccnc43)c2n1`, the growth in test [1] was 70.7%; in [2], 83.1%; in [3], 86.8%; in test [4] it was 68.2%; in test [5], 92.4%; in test [6] it was 57.2%. For the same compound, the growth in test [7] was 98.7%; in test [8], 98.9%; in test [9] it was 45.9%; in [10], 94%; in [11], 99.2%; in [12], 94.8%. In addition, the growth in [13] is 64.8%; in test [14] it was 64.7%; in test [15] it was 143%; in test [16], 60.2%; in test [17] it was 64.2%; in test [18], 86.1%. Besides, the growth in test [19] is 36.9%; in test [20], 43.2%.

Regarding `COc1cc(Cl)cc(-c2nn(C(=O)NS(=O)(=O)c3ccc(Cl)cc3)cc2-c2ccncc2)c1`, the growth was 98.4% in test [1]; 30.8% in test [2]; -8.56% (active) in test [3]; 97.2% in test [4]; 70.6% in test [5]; 88.9% in [6]. The growth was 95.2% in [7]; 73.3% in [8]; 45.5% in [9]; 95.8% in [10]; 95% in test [11]; 59.5% in test [12]. For the same compound, the growth in [13] was 92.5%; in test [14], 63%; in [15] it was 85.8%; in [16], 80.6%; in [17], 91%; in test [18] it was 70.2%. The growth in test [19] was 88%; in test [20], 76.2%.

Consider `O=c1ccc2nc(-c3ccccn3)nn(-c3ccccc3)c-2c1`, for which the growth is -48% (active) in test [1]; -44.2% (active) in [2]; 98.4% in [3]; 98.9% in [4]; 98.3% in test [5]; 89% in test [6]. The growth is 36% in test [7]; 72.7% in test [8]; 11.7% in test [9]; 70.7% in test [10]; 106% in test [11]; 115% in test [12]. In addition, the growth is 84.6% in [13]; 40.1% in test [14]; -70.9% (active) in test [15]; -84.7% (active) in test [16]; 72.5% in test [17]; 91.9% in [18]. The growth in [19] was 8.49% (active); in test [20] it was 5.56% (active).

For the compound `COC(=O)/C=C1/SC(N2N=C(c3cccs3)CC2c2ccc(F)cc2)=NC1=O` (stereo not given), the growth in [1] was -9.66% (active); in test [2], 13.3%; in [3], 48%; in test [4], 76.4%; in test [5] it was 22.1%; in test [6], 64.5%. For the same compound, the growth in test [7] is 54.1%; in test [8] it was 56.8%; in test [9], -46.5% (active); in test [10], 43.8%; in test [11], 80.9%; in test [12] it was 94%. For the same compound, the growth was 56% in test [13]; 52.6% in test [14]; 78.5% in test [15]; 74.4% in [16]; 77% in test [17]; 80.5% in test [18]. The growth in test [19] was 8.74% (active); in [20], -3.67% (active).

`O=C(Nc1ccc2ccccc2c1)c1cc2ccccc2cc1O`: the growth in [1] is 85.9%; in test [2] it was 98.9%; in test [3] it was 103%; in [4], 97.9%; in [5] it was 87.2%; in test [6], 78%. Further, the growth in test [7] is 86.7%; in [8], 72.5%; in [9], 94.4%; in test [10], 89.1%; in test [11] it was 79.3%; in [12], 99.7%. For the same compound, the growth in test [13] was 89.2%; in test [14], 58.8%; in test [15], 103%; in test [16], 89.2%; in [17], 87.1%; in test [18], 90.4%. The results for the growth in test [19] and in [20] were 75% and 82.2%, respectively.

Regarding `Clc1ccc2c(c1)N(c1ncnc3ccc(-c4cnc5[nH]ccc5c4)cc13)CC2`, the growth in test [1] is 14.4%; in test [2] it was 3.75% (active); in test [3], 3.69% (active); in test [4], 38.3%; in test [5] it was 41.3%; in test [6], 28.2%. Further, the growth in [7] is 32.7%; in test [8] it was 29.3%; in [9], 13.4%; in test [10], 36%; in test [11], 28.3%; in test [12], 26.6%. Also, the growth in test [13] was 26.7%; in [14], 21%; in [15] it was 26.2%; in [16], 28.4%; in test [17], 31.4%; in test [18] it was 8.49% (active). Moreover, the growth in test [19] is 21.1%; in test [20], -6.69% (active).

Consider `Cc1ccc(Cc2cnc(NC(=O)c3cc(C)oc3C)s2)cc1`, for which the growth is 39.1% in test [1]; 51.3% in test [2]; 76.6% in test [3]; 84.2% in [4]; 66.9% in test [5]; 72.8% in [6]. Moreover, the growth is 93.6% in [7]; 47.6% in [8]; 68.9% in test [9]; 81.3% in test [10]; 85.6% in test [11]; 57.4% in [12]. Also, the growth in test [13] was 86.9%; in test [14], 61.2%; in test [15] it was 63.6%; in [16], 70.4%; in [17], 38.4%; in test [18] it was 84.4%. The figures for the growth in test [19] and in [20] were 70.8% and 60.2%, respectively.

For the compound `CCn1cc(C(=O)NN=C2CCCC2)c(=O)c2ccc(C)nc21`, the growth is 96.6% in test [1]; 96.9% in [2]; 86.1% in test [3]; 96.6% in test [4]; 96.5% in test [5]; 85.6% in [6]. The growth in test [7] is 92.8%; in [8] it was 78.6%; in test [9], 98.1%; in [10], 90.9%; in test [11], 96.5%; in test [12], 88.8%. The growth in [13] is 81%; in test [14] it was 81.3%; in [15], 100%; in [16], 86.6%; in test [17], 84.2%; in test [18], 66.7%. In addition, the growth in test [19] is 89.7%; in test [20], 100%.

For the compound `Nc1c(C(=O)Nc2ccncc2)sc2nc3c(cc12)CCCCCCCC3`, the growth in test [1] was -82.2% (active); in test [2], -92.6% (active); in [3], -96.2% (active); in test [4], -77.1% (active); in test [5], -89.2% (active); in test [6], -18.9% (active). Besides, the growth in test [7] is -96.1% (active); in test [8], -94.9% (active); in [9] it was -84.7% (active); in test [10], -91.4% (active); in test [11], -86.7% (active); in test [12], -31.2% (active). The growth was -65.1% (active) in test [13]; -95% (active) in test [14]; -75.6% (active) in test [15]; -98.8% (active) in test [16]; -94.8% (active) in test [17]; -9% (active) in test [18]. Besides, the growth was -37.9% (active) in test [19] and -40.6% (active) in [20].

For the compound `Cc1nc2sc(C(=O)Nc3cccc4ccccc34)c(N)c2cc1C(=O)/C=C/c1ccccc1`, the growth was -63.3% (active) in test [1]; -47.9% (active) in [2]; 8.27% (active) in test [3]; -27.1% (active) in test [4]; -67.3% (active) in test [5]; -8.41% (active) in [6]. Also, the growth in test [7] was -17.8% (active); in test [8], 7.54% (active); in test [9] it was -73.1% (active); in [10], 23.6%; in [11] it was 27%; in [12], 41.1%. Moreover, the growth in [13] was -44.3% (active); in test [14], -82.6% (active); in test [15], 4.36% (active); in [16], 5.45% (active); in test [17] it was -60.6% (active); in test [18], -5.08% (active). The figures for the growth in test [19] and in test [20] were 5.51% (active) and 18.4%, respectively.

Regarding `Cc1ccc(-c2nc(SCC(=O)c3ccc(C#N)cc3)[nH]c(=O)c2C#N)cc1`, the growth in test [1] is 105%; in test [2] it was 97.9%; in test [3], 87.5%; in test [4], 106%; in test [5], 100%; in test [6], 104%. Besides, the growth in test [7] is 114%; in test [8] it was 99.2%; in test [9], 92.9%; in test [10], 103%; in [11], 104%; in test [12], 113%. For the same compound, the growth is 108% in test [13]; 76.7% in [14]; 99.7% in [15]; 96.1% in [16]; 93.4% in test [17]; 105% in [18]. In addition, the growth in test [19] was 114%; in test [20], 110%.

Values taken from PubChem BioAssay (NCI).
